Bioassay records from PubChem.
Tau fil binding – qHTS Assay for Tau Filament Binding; AID 596, 2007; recombinant tau filaments, thioflavin S fluorescence, 15 h; filaments grown with octadecylsulfate alongside compound; 2% of 71,000 active; Potency, µM (titrated, usually from 57.1 µM), inactives show top-dose activity change, negative = inhibition;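 note: % is set by controls: 0 for no effect and ±100 for the full control effect; actives lower thioflavin S fluorescence by blocking filaments or displacing dye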
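Read-out: ThS fluorescence, 450 nm excitation/510 nm emission; lower signal marks blocked filament formation or displaced dye. Tau at 1 uM with 30 uM ODS, 10 uM ThS, 5 mM DTT, 100 mM NaCl, 10 mM HEPES pH 7.4; 15 h, 37 C.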
ALOX15 inhib – qHTS Assay for Inhibitors of 15-hLO (15-human lipoxygenase). 1.4% of 74,000 active. Potency, µM (series often up to 57.1 µM), inactives show top-dose activity change, negative = inhibition, actives largely listed as inhibitors. purified 15hLO-1, xylenol orange hydroperoxide absorbance; note: % is set by controls: 0 for no effect and ±100 for the full control effect; nearly all actives have a fitted effect of over 55% in size
Target sequence (P16050 whole entry, looked up): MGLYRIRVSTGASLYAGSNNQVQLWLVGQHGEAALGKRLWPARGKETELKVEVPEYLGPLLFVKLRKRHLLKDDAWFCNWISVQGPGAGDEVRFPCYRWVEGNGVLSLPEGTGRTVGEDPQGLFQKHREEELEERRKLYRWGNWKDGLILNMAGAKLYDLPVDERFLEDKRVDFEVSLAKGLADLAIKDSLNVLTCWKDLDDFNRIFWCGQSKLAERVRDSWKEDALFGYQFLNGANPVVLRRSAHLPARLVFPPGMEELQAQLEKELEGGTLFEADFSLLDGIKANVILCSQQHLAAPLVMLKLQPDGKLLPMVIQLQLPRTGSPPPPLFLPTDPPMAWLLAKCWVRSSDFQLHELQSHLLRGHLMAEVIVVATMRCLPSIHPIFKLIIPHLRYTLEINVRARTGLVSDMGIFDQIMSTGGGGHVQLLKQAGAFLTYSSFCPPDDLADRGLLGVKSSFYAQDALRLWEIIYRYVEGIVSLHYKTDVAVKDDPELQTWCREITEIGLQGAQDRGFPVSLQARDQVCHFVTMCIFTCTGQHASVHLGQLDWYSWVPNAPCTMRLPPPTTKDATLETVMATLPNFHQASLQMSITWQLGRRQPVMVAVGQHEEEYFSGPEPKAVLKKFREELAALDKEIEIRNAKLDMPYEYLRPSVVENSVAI
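Purified human 15hLO-1 (40 nM final) in 25 mM Hepes pH 7.5, 0.01% Triton X-100 was preincubated with compound 15 min at room temperature, then reacted 6 min with 50 uM arachidonic acid; hydroperoxide detected by Fe-XO, 573/405 nm absorbance ratio.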
IkB sig inh – IkB Signaling | ABC-DLBCL IkBa-CBG/CBR dual luciferase ratio, 4 h; response scale: scaled: untreated 0%, proteasome inhibitor 100% | Potency, µM (doses to about 57.1 µM), without a hit: at the highest dose IkBa stabilization activation | 0.04% of 110,000 active; active = well fitted curve in the direction sought with a large enough effect in the signal ratio, not every such curve was filed as active; inconclusive = small, poorly fitted or top-dose-only effect, or a change in a side signal; the % refers to the signal ratio;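 note: the direction sought is a rising ratio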
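Luminescence ratio of IκBα-fused green versus native red beetle luciferase in OCI-Ly3 cells, 4 h post-doxycycline with compound; red signal alone, scaled from basal (0%) to zero light (-100%), flagged nonspecific or cytotoxic effects.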
Hsp90 Hop PPI – qHTS Assay for Disrupters of an Hsp90 Co-Chaperone Interaction; 0.44% of 71,000 active; AlphaScreen TPR2A-His6 binding biotin-Hsp90 C-terminal peptide; Potency, µM (top dose mostly 57 µM), for inactives: top-dose activity change, negative = inhibition; AID 595, 2007; active = well fitted curve in either direction with a large enough effect; inconclusive = small, poorly fitted or top-dose-only effect, or another doubt; note: % is set by controls: 0 for no effect and ±100 for the full control effect
CRE-bla Fsk – Cell signaling CRE-BLA (Fsk stim) | AID 662, 2007 | CHO CRE-bla reporter (cAMP response element driving beta-lactamase), forskolin EC10, beta-lactamase ratio | Potency, µM (doses to about 38.2 µM), for the others: at the top dose activity change, negative = inhibition, usual class: activators | 2.5% of 71,000 active; active = well fitted activation curve with a large enough effect in the signal ratio, with a control signal flat, not every such curve was filed as active; inconclusive = small, poorly fitted or top-dose-only effect, or effect the other way, or a change in a side signal; the % refers to the signal ratio; note: % of control where 0% means no effect
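AC50 values, positive or negative, reflect shifts in EC10 NKH 477-induced CRE-bla reporter activity in CHO cells. Incubation lasted 3 h at 37 °C before CCF4 substrate (2 h, room temperature) and ratiometric 460/530 nm reading.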
The depositor's hits bear a star; i = inactive; u = inconclusive; x = not tested or not shown; [ ] = remark or other dose. This is a sample that favours compounds with a hit; in the whole collection about 3.6% have one here. Unless noted, calls come from the whole dose curve; as a rule, active = well fitted curve in the direction sought with a large enough effect; inconclusive = small, poorly fitted or top-dose-only effect, or another doubt; inactive = no such curve, though single readings can be large; an effect the other way counts as inactive or inconclusive. Potency is the fitted concentration of half-maximal effect.

SMILES	Tau fil binding	ALOX15 inhib	IkB sig inh	Hsp90 Hop PPI	CRE-bla Fsk
CC1(C)CC[C@]2(C(=O)O)CC[C@]3(C)C(=CCC4[C@@]5(C)CC[C@H](O)C(C)(C)C5[C@H](O)C[C@]43C)C2C1 (stereo partly specified)	x	3%[25.6 µM]	x	x	x
CCCSc1ccc2nc(NC(=O)OC)[nH]c2c1	-12%[25.6 µM]	-12%	u	-7%[26 µM]	7.9µM*
COc1ccc(S(=O)(=O)n2nc(-c3cc(OC)c(OC)c(OC)c3)cc2N)cc1OC	-1%	-2%	7%	-5%	5µM*
COc1ccc2[nH]cc(CCNc3ncnc4ccc(-c5ccoc5)cc34)c2c1	11%	6%	-6%[11.4 µM]	-20%	-25%
CCC/C=C(\CCC)C(NC(=O)C(C)(C)C)c1ccc(C(=O)OC)cc1 (stereo unspecified)	0%	x	x	u	-3%
Cn1c(=O)c2c(SCc3cccnc3)nc(C3CC3)nc2n(C)c1=O	50%	2%	-3%	-2%	3.2µM*
CCN1CCN(C(=O)c2cnn3c(C(F)F)cc(-c4ccc(C)cc4)nc23)CC1	20µM*	-14%	-1%	-2%	18%
COc1cccc(CN2C(=O)CN(C3CCCCC3)C(=O)C2c2ccc(OC)c(OC)c2)c1 (stereo unspecified)	x	x	-1%	x	x
COc1cccc(-c2ncnn2-c2sc3c(c2C#N)CCCCC3)c1OC	x	x	0%	x	x
Cc1ccc(Cl)cc1N1CCN(C(=O)CN2C(=O)COc3ccc(S(=O)(=O)N4CCCCCC4)cc32)CC1	x	x	0%	x	x
CCCCCn1c(SCCc2ccccc2)nc2c1c(=O)[nH]c(=O)n2C	-4%	-10%	0%	-5%	12%
O=c1c2ccccc2nc(SCc2nnc(-c3ccccc3Br)o2)n1-c1ccccc1	12%	-11%	1%	-2%	2.5µM*
COc1cc2c(cc1OC)-c1nnc(-c3cccs3)n1C(C)(C)C2	22%	-7%	2%	-5%[2.3 µM]	30%
CN(C)c1ccc2c(c1)OC(N)=C(C#N)C2c1cccc(F)c1 (stereo unspecified)	176%	13µM*	u	-12%	u
CCc1ccccc1NC(=O)CSC1=Nc2ccccc2C2=NC(Cc3ccccc3)C(=O)N12 (stereo unspecified)	x	x	1%	x	x
CCOc1ccc(N2CC(NC(=O)/C=C\c3ccc4c(c3)OCO4)CC2=O)cc1 (stereo unspecified)	x	x	-1%	x	x
COc1ccc(-c2nc3cnc(N4CCOCC4)nc3n(-c3ccc(OC)cc3)c2=O)cc1	i	16µM*	-3%[11.4 µM]	u	u
O=c1[nH]c(SCc2ccc(F)cc2)nc2c1cnn2-c1ccc(F)cc1	399%	1%	1%	1%	4µM*
O=C(Cn1ccn(-c2ccc(F)c(F)c2)c(=O)c1=O)NCc1ccccc1	x	x	-1%	x	x
C=CCNC(=O)c1c(N)n(-c2ccc3c(c2)OCO3)c2nc3ccccc3nc12	-28%	-2%	-1%	-1%	1µM*
COc1ccc(S(=O)(=O)Nc2ccc3c(c2)N(C(C)=O)CCC3)cc1F	x	x	1%	x	x
COc1ccc(-c2nc3cnc(N(C)C)nc3n(C)c2=O)cc1	181%	-3%	-3%[11.4 µM]	-3%	2µM*
CCN1C(=O)[C@H]2[C@H]3[C@H](O)[C@H](O)C/C(=N/NC(=O)OCc4ccccc4)[C@@H]3CC[C@@H]2C1=O	x	2%[11.4 µM]	x	x	x
COCCCn1c(=N)c(C(=O)NCc2cccnc2)cc2c(=O)n3cc(C)ccc3nc21	x	x	1%	x	x
N#Cc1cc2c(=O)n3ccccc3nc2n(CCCn2ccnc2)c1=N	33%	-17%	0%	-9%	10µM*
SMILES	Tau fil binding	ALOX15 inhib	IkB sig inh	Hsp90 Hop PPI	CRE-bla Fsk
Cn1c(=O)c2nc(SCC(=O)Nc3ccc(OC(F)(F)F)cc3)n(C)c2n(C)c1=O	x	x	-1%	x	x
CCCC(=O)Nc1nc2c(s1)CC(C(C)(C)C)CC2 (stereo unspecified)	x	x	-1%	x	x
N#CCCn1c2ccccc2c2nc3ccccc3nc21	26%	-13%	-1%	8%	3.2µM*
Cc1ccc(-n2c(N)c(-c3nc4ccccc4n3C)sc2=S)cc1	136%	3.2µM*	2%	-7%	u
COc1cccc(C(c2sc3nc(-c4ccco4)nn3c2O)N2CCCC2)c1 (stereo unspecified)	x	x	-4%	x	x
CC(=O)N1CCN(c2ccc(NCc3ccc(F)cc3)cc2)CC1	u	10µM*	-1%	-11%	5%
Cn1c(-c2ccc(N)cc2)nc2ccccc21	-2%	u	0%	-2%	1%
COc1cc(-c2oc3cc(O)ccc3c(=O)c2O)ccc1O	x	13µM*	x	x	x
O=c1c(-c2ccccc2)n[nH]c2ccccc12	-10%	-4%	0%	-3%	16%
O=c1cc(-c2c(F)c(F)c(F)c(F)c2F)oc2c(F)c(F)c(F)c(F)c12	16µM*	5%	u	-3%	u
COc1ccc2[nH]cc(CCNc3nc(-c4ccccc4OC)nc4ccccc34)c2c1	2.5µM*	u	-7%[11.4 µM]	-20%	u
Brc1ccc(C2=Nn3c(nnc3-c3n[nH]c4c3CCC4)SC2)cc1	-16%	17%	3%	-4%	5µM*
CCCOc1ccc(C2c3c(oc4cc(C)c(C)cc4c3=O)C(=O)N2CCCN(C)C)cc1OCC (stereo unspecified)	-26%	5%	0%	-2%	-2%
COC(=O)COc1ccc(S(=O)(=O)NCCC2=CCCCC2)cc1C	-2%	6.3µM*	6%	1%	6%
COC(=O)c1ccccc1NC(=O)CN(C1CCCCC1)S(C)(=O)=O	12%	-9%	-6%	-3%	3.2µM*
CCOC(=O)c1sc(NC(C)=O)c(C(=O)OCC)c1C	12%	1%	-2%	2%	u
CCN1CCN(C(=O)c2cc3c(=O)oc4ccc(C)cc4c3s2)CC1	5%	1%	0%	-5%[2.3 µM]	2.5µM*
CC(C)c1nn2c(=O)cc(COC(=O)COc3ccccc3F)nc2s1	x	x	3%	x	x
CN(C)S(=O)(=O)c1ccc(Nc2ccc(O)c3c2C(=O)c2c([N+](=O)[O-])ccc(O)c2C3=O)cc1	1µM*	3%[11.4 µM]	4%[11.4 µM]	u	14%[7.6 µM]
O=c1c(-c2ccc(F)cc2)nc2cnc(Nc3ccccc3)nc2n1C[C@H]1CCCO1	13%	-6%	0%[11.4 µM]	-5%	0.25µM*
